Assay outcomes: PubChem BioAssay, Broad Institute
This is a sample that favours compounds with a hit; in the whole collection about 2.7% have one here.
Env fusion inh: inhibitors of HIV-1 Env-driven cell-cell fusion, primary screen, HeLa-JRFL effector, CEM21 target cells, luciferase | inhibition, % at 12.3 µM | hit rate 1.1% among 360,000;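 active = mean replicate inhibition score of at least 50 and every replicate individually at or above 50; inconclusive = only one of the two criteria met; inactive = mean below 50 and not all replicates reaching 50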;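 also: 0% = plate neutral controls and 100% = maraviroc near 300 nM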
Wnt act: Wnt/beta-catenin pathway activators, primary screen, cell-based, plate reader, single point. activation, % at 9.35 µM. Wnt/beta-catenin reporter cell assay, activator. hit rate 1.2% among 300,000. AID 743398, 2014; in the data active = activation above about 30%, passing the limit was not always enough; inconclusive = no clear call, values can overlap the other calls;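 also: 0% = neutral control wells and 100% = positive control wells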
CFTR F508del cor: F508del CFTR correction, initial screen, CFBE line, single point; CFBE cells, YFP halide quenching; stimulated with forskolin plus potentiator P3; % fluorescence drop versus neutral controls; activity (quench increase), % at 7.58 µM; hit rate 0.36% among 350,000;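 active = mean added fluorescence quench of at least 8% versus neutral control, with both replicates also reaching 8%; inconclusive = only one of the mean or replicate conditions met; inactive = mean below 8% and not both replicates reaching 8%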;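 also: cells transiently co-express mutant CFTR-F508del with the halide-sensitive YFP; corrector assay measuring rescue of mutant channel to the surface after 24 h compound exposure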
MITF act: activators of MITF-driven TRPM1 promoter reporter, primary screen, cell-based, SK-MEL-5, luciferase, single point; AID 588334, 2011; hit rate 0.75% among 300,000; activation, % at 12.5 µM; SK-MEL-5 TRPM1-promoter luciferase, 24 h; % of positive control, neutral wells = 0;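 active = mean activation of at least 80% with every replicate also reaching 80%; inconclusive = mean reaches 80% but some replicate falls short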;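 also: 0% = neutral control wells and 100% = parthenolide positive control wells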
INS-1E GSIS act: GLuc luminescence reporter in INS-1E cells, primary screen for activators of glucose-dependent secretion of insulin | activation, % at 16.6 µM | hit rate 0.61% among 370,000 | INS-1E GLuc reporter insulin secretion, 2-3 h | AID 743287, 2014;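 active = lowest replicate activation of at least 40%, so every replicate reaches that level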;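 also: 0% = median of neutral control wells and 100% = median of IBMX positive control wells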
An asterisk follows results filed as active; ? = inconclusive; / = not tested or not shown; [ ] = remark or other dose.

SMILES	Env fusion inh	Wnt act	CFTR F508del cor	MITF act	INS-1E GSIS act
O=C(CCN1CCCCC1)NCC[C@H]1CC[C@H](NC(=O)Nc2ccc(F)cc2)[C@H](CO)O1	4[16.7 µM]	/	-3	/	-2
CCOC(=O)N1CCC(Nc2cc(C)nc3c(-c4ccccc4OC)c(C)nn23)CC1	25	-2	5	-20	-23
O=C(CSc1ccc(-c2ccc(F)cc2)nn1)NCC1CCCO1 (stereo not given)	-1	-4	/	2	-8
CC(=O)N(C)C[C@H]1Oc2cc(C#Cc3ccccc3F)ccc2S(=O)(=O)N([C@H](C)CO)C[C@H]1C	18[16.7 µM]	/	-2	/	-1
COc1ccccc1N1CCN(/N=C\c2ccc(C)o2)CC1	-91	42*	/	54	/
Clc1ccc(OCc2noc(-c3ccsc3)n2)c(Cl)c1	-202	65*	1	/	-5
O=C(C[C@@H]1CC[C@@H]2[C@H](COC[C@@H](O)CN2S(=O)(=O)c2ccc(Cl)cc2)O1)NCCN1CCCCC1	/	/	1	/	9
COc1cccc(Cn2c(NCc3ccco3)nc3c2c(=O)n(C)c(=O)n3C)c1	75*	-13	/	/	/
O=C(c1cc(-c2ccccc2O)on1)N1CCCCCC1	-40	28	-1	125*	9
COc1ccc(S(=O)(=O)Nc2ccc3c(c2)C(=O)N([C@H](C)CO)C[C@@H](C)[C@H](CN(C)C(=O)CCC(F)(F)F)OCCCC[C@@H](C)O3)cc1	-17[16.7 µM]	/	0	/	-14
CCC(C(=O)NC1CCCC1)N(Cc1cccs1)C(=O)Cn1nnc(-c2ccc(OC)c(OC)c2)n1 (stereo not given)	/	/	/	-7	-16
CCOC(=O)N1N=C(CC)CC1(O)C(F)(F)F (stereo not given)	-80	34*	/	-4	/
O=C1N(c2ccccc2)C[C@@H]2C[C@@H](c3cc4ccccc4o3)N3CCC[C@@]123	76*	-8	0	-39	-4
COc1ccc(-c2csc(NC(=S)NC(=O)c3ccco3)n2)cc1Br	5	0	-1	1	16
N#Cc1c(Nc2ccccc2)sc(C(=O)c2ccc(F)cc2)c1N	24	2	/	-7	-11
O=C(Nc1cccc(F)c1)N[C@@H]1CC[C@H](CCNS(=O)(=O)c2cccc(Cl)c2)O[C@@H]1CO	80*[16.7 µM]	/	2	/	-22
COc1ccc(CC(=O)OCN2C(=O)c3ccccc3C2=O)cc1	/	/	/	7	-1
O=C1N[C@H](Cc2ccccc2)COCc2cn(nn2)CC[C@H]1Cc1ccc(-c2ccccc2)cc1	/	/	/	/	-14
COc1ccccc1NC(=O)CSc1nnc(-c2ccc(C)cc2)o1	-308	58*	/	/	/
C#CCn1c(S(=O)(=O)Cc2ccc(C)cc2)nc(-c2ccccc2)c1-c1ccccc1	146*	/	/	12	/
CC(C)c1ccc(N(C(=O)c2csnn2)C(C(=O)NC2CCCC2)c2ccncc2)cc1 (stereo not given)	77*	2	0	30	-3
Cc1noc(C)c1NC(=O)NCC[C@H]1CC[C@@H](NC(=O)c2ccc(F)cc2)[C@H](CO)O1	-2[16.7 µM]	/	-1	/	-7
Cc1ccc(-c2nc3ccccc3s2)cc1NC(=S)NC(=O)/C=C/c1ccco1	/	/	/	-21	-4
Cn1c(NC(=S)Nc2ccccc2)nc2ccccc21	/	41*	/	5	-8
C[C@@H]1CN([C@H](C)CO)C(=O)Cc2cc(NC(=O)c3ccncc3)ccc2O[C@@H]1CN(C)S(C)(=O)=O	-11[16.7 µM]	/	1	/	11
SMILES	Env fusion inh	Wnt act	CFTR F508del cor	MITF act	INS-1E GSIS act
COCC(=O)Nc1ccc2c(c1)C(=O)N(C)C[C@H](OC)[C@H](C)CN(CC1CCCCC1)[C@H](C)CO2	/	/	-1	/	5
COCC(=O)Nc1ccc2c(c1)[C@H]1C[C@H](CC(=O)NCCN3CCCCC3)O[C@@H](CO)[C@H]1O2	15[16.7 µM]	/	-6	/	6
CC(C)(CNC(=O)c1cccc(S(=O)(=O)N2CCCCC2)c1)N1CCOCC1	63*	119*	/	/	/
O=C(Nc1cccnc1)c1ccc(Oc2ccccc2)cc1	-66	41*	/	52	-23
COc1cccc(NC(=O)C2CC2)c1	18	1	-1	15	3
O=C(Nc1ccc(F)cc1F)c1csc(-c2cccs2)n1	-35	35*	-2	45	13
O=C(Nc1ccccc1F)c1ccc(-c2cccc([N+](=O)[O-])c2)o1	-39	8	0	59	1
CSc1ccccc1OCc1cc(C(=O)N(C)Cc2nonc2C)no1	-54	21	-3	150*	-8
COc1ccc2ncn(-c3ccccc3)c2c1	68*	-9	/	37	/
OCCCCNCc1ccc(OCc2ccc(Cl)cc2Cl)cc1	15	/	/	6	2
CS(=O)(=O)Nc1ccc2c(c1)[C@H]1C[C@@H](CC(=O)NCc3ccc(-c4ccccc4)cc3)O[C@H](CO)[C@H]1O2	/	/	-3	/	-7
COc1cccc(COc2ccc3c(C)cc(=O)oc3c2)c1	-104	46*	4	114*	16
CN1CCN(c2ccc(-c3ccnn3C(=O)Nc3ccccc3)cc2)CC1	6	44*	-2	49	-3
COc1cc(OC)cc(-c2cc3cc(F)ccc3cn2)c1	30	39*	0	121*	16
COCC(=O)Nc1ccc2c(c1)C(=O)N(C)[C@@H]1CC[C@@H](CC(=O)NCC3CC3)O[C@H]1CO2	-19[16.7 µM]	/	-2	/	9
COCC#Cc1cnc2c(c1)C(=O)N([C@H](C)CO)C[C@@H](C)[C@H](CN(C)Cc1ccc(F)cc1)O2	-17[16.7 µM]	/	3	/	2
CNc1ccc2c3c(cccc13)C(=O)N(C)C2=O	-26	3	20*	19	7
CN(Cc1cccs1)C(=O)c1cccc(S(=O)(=O)N2CCCCCC2)c1	10	0	31*	-3	-19
CC(C)N1CCN(Cc2ccncc2)CC1CCO (stereo not given)	3	-2	0	/	10
O=C(NCc1ccc(Cl)c(Cl)c1)c1cc(C2CCCCN2C(=O)C2CCCCC2)on1 (stereo not given)	15	-3	2	/	-13
Cn1c(Cc2ccccc2)nnc1SCC(=O)N1CCN(c2ccccc2)CC1	/	/	/	1	/
CCn1c(C)nc2cc(S(=O)(=O)C(F)F)ccc21	-38	/	/	8	19
COc1ccc(C2CC(=O)C(c3ccc(C)cc3)=CN2Cc2ccccc2)cc1 (stereo not given)	-4	3	0	/	159*
CN(C)c1ccc(N=Cc2nc(-c3ccccc3)oc2OC(=O)c2ccccc2)cc1	-89	35*	/	12	-5
